Assay results as given in PubChem BioAssay (NCATS).
Records with an inconclusive call do not appear. Where a call stands in place of a potency, no number is given. Active and inactive are the calls of the source. The call rests on the fitted dose curve; in most records, active means well fitted curve in the direction sought with a large enough effect; inconclusive means small, poorly fitted or top-dose-only effect, or another doubt; inactive means no such curve, though single readings can be large; an effect the other way counts as inactive or inconclusive.

Legend:
[1] = target: Voltage-gated inwardly rectifying potassium channel KCNH2 (Homo sapiens) (UniProt Q12809); assay: qHTS Assay for Small Molecule Inhibitors of the Human hERG Channel Activity (AID 588834);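 further: lower thallium flux fluorescence means stronger hERG block; nearly all actives have a fitted effect of over 50% in size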
Method in brief: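 hERG block measured as reduced thallium-dye (FluxOR) fluorescence after stimulation buffer addition, read over 2 min. Cells were hERG-BacMam-transduced U2OS exposed to compound ~10 min […]; concentration-response fitted with Hill equation for AC50.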

[2] = target: Luciferin 4-monooxygenase (Photinus pyralis) (UniProt P08659); assay: Biochemical firefly luciferase enzyme assay for NPC (AID 624030); further: nearly all actives have a fitted effect of over 70% in size
Method in brief: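 Direct inhibition of firefly luciferase enzyme (10 nM final, 50 mM Tris Acetate) assessed by luminescence within 5 minutes. Percent activity scaled between DMSO and PTC124 positive control, with concentration-effect curves classified by fit quality and response.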

[3] = S16 Schwann cell viability assay (CellTiter-Glo assay) (AID 624031); further: nearly all actives have a fitted effect of over 70% in size
Method in brief: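 Cells were seeded at 500-750 per well in phenol red-free DMEM with 10% FBS and left overnight. Compounds or DMSO were pinned in, incubation ran 24 h at 37 °C/5% CO2, then CellTiter-Glo reagent was added and luminescence measured.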

[4] = S16 Schwann cell PMP22 intronic element firefly luciferase assay (AID 624032); further: nearly all actives have a fitted effect of over 30% in size
Method in brief: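 Luciferase reporter of PMP22 intronic-element expression in stably transfected S16 rat Schwann cells, read by ONE-Glo luminescence after 24 h compound exposure at 37 C. Activity scaled between DMSO (0%) and positive-control PTC124; concentration-effect curves quality-classified.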
Potency means the concentration at half of the fitted maximal effect.

Chain of Luciferin 4-monooxygenase (Photinus pyralis) (P08659 whole entry, looked up): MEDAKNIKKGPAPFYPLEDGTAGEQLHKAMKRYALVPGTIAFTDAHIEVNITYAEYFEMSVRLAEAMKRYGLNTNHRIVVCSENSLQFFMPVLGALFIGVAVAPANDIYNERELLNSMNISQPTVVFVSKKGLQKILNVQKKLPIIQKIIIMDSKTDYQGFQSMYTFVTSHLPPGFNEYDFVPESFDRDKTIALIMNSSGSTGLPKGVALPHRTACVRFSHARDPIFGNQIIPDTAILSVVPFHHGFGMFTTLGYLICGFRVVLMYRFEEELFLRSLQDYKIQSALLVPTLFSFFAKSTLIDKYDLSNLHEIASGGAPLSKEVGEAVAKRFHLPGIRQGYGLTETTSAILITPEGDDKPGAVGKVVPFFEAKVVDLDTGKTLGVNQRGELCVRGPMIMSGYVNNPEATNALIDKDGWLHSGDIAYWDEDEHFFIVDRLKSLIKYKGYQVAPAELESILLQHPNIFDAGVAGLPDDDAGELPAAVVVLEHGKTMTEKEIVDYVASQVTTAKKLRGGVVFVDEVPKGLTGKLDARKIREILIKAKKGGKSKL
Chain of Voltage-gated inwardly rectifying potassium channel KCNH2 (Homo sapiens) (Q12809 whole entry, looked up): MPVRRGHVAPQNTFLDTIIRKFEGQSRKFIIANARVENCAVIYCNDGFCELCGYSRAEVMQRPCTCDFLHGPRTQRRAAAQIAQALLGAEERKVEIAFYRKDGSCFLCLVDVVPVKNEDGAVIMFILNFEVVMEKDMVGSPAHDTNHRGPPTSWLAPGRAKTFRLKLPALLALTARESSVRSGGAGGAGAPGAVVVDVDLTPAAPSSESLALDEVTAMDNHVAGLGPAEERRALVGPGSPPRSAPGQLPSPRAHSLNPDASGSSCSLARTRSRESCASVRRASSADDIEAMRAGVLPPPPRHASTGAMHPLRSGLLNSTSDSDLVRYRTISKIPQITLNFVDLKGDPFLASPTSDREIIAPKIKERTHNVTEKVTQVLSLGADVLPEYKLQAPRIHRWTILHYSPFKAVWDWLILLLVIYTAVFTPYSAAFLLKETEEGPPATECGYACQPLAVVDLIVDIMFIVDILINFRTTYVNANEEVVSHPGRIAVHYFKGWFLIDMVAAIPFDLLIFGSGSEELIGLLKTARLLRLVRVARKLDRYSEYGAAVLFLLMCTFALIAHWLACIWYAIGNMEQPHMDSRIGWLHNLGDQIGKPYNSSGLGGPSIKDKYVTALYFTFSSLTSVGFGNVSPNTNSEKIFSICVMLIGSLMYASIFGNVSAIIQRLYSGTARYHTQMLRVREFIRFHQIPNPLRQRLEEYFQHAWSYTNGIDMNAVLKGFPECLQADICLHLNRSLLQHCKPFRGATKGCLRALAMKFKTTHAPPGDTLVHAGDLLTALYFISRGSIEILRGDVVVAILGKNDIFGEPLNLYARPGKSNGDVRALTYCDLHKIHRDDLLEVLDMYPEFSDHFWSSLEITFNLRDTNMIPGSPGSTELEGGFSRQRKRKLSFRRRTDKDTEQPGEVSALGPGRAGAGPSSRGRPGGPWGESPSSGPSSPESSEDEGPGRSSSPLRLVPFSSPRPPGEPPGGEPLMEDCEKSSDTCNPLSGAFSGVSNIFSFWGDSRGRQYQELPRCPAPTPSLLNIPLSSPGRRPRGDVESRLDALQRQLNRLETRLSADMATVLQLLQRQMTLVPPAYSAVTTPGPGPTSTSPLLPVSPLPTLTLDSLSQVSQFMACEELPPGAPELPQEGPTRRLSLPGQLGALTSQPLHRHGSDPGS

OC(CN1CCN(c2cccc(Cl)c2)CC1)C(c1ccccc1)c1ccccc1 (stereo not drawn)
Potency [1]: 1.58 µM (active)

Cc1nc(Nc2ncc(C(=O)Nc3c(C)cccc3Cl)s2)cc(N2CCN(CCO)CC2)n1
Potency [1]: inactive | Potency [2]: inactive

CC1Cc2ccccc2N1NC(=O)c1ccc(Cl)c(S(N)(=O)=O)c1 (stereo not drawn)
Potency [1]: inactive | Potency [2]: inactive

Cc1cc(C2CCCCC2)n(O)c(=O)c1
Potency [1]: inactive | Potency [2]: inactive | Potency [3]: inactive | Potency [4]: 1.55 µM (active)

O=Nc1c(-c2c(O)[nH]c3cc(Br)ccc23)[nH]c2ccccc12
Potency [1]: 11.2 µM (active)

COC(=O)C1=C(C)NC(C)=C(C(=O)OCCCN2CCC(c3ccccc3)(c3ccccc3)CC2)C1c1cccc([N+](=O)[O-])c1 (stereo not drawn)
Potency [1]: 2 µM (active) | Potency [2]: inactive | Potency [3]: 16.1 µM (active) | Potency [4]: 10.2 µM (active)

NCCCCNCCCN
Potency [1]: inactive

Nc1cccc2c1CN(C1CCC(=O)NC1=O)C2=O (stereo not drawn)
Potency [1]: inactive | Potency [2]: inactive | Potency [3]: inactive | Potency [4]: inactive

CCN(CC)CCOc1ccc(Cc2ccccc2)cc1
Potency [1]: 5.01 µM (active) | Potency [2]: inactive | Potency [3]: inactive | Potency [4]: inactive

O=C(O)c1cccc(-c2noc(-c3ccccc3F)n2)c1
Potency [1]: inactive | Potency [2]: 0.0072 µM (active) | Potency [3]: inactive | Potency [4]: inactive

CN(C)c1ccc(O)c2c1C[C@H]1C[C@H]3[C@H](N(C)C)C(=O)C(C(N)=O)=C(O)[C@@]3(O)C(=O)C1=C2O
Potency [1]: inactive | Potency [2]: inactive

O=C1c2c(O)cc(O)cc2OC(c2ccc(O)c(O)c2)C1O (stereo not drawn)
Potency [1]: inactive

CC(S)C(=O)NCC(=O)O (stereo not drawn)
Potency [1]: inactive | Potency [2]: inactive | Potency [3]: inactive | Potency [4]: inactive

Oc1ccc(-c2nc(-c3ccc(F)cc3)c(-c3ccncc3)[nH]2)cc1
Potency [1]: inactive

CN1CCC(=C2c3ccccc3CCc3sccc32)CC1
Potency [1]: 10 µM (active) | Potency [2]: inactive

COC(=O)C1=C(C)NC(C)=C(C(=O)OC(C)C)C1c1cccc2nonc12 (stereo not drawn)
Potency [1]: inactive

CC(=O)O[C@H]1C(=O)[C@@]2(C)C([C@H](OC(=O)c3ccccc3)[C@]3(O)C[C@H](OC(=O)[C@H](O)[C@@H](NC(=O)c4ccccc4)c4ccccc4)C(C)=C1C3(C)C)[C@]1(OC(C)=O)CO[C@@H]1C[C@@H]2O (stereo partly drawn)
Potency [1]: inactive

Cc1cc2c(s1)Nc1ccccc1N=C2N1CCN(C)CC1
Potency [1]: inactive | Potency [2]: inactive | Potency [3]: inactive | Potency [4]: inactive

CCCOc1ccc2nc(NC(=O)OC)[nH]c2c1
Potency [1]: inactive | Potency [2]: inactive | Potency [3]: inactive | Potency [4]: inactive

CC(C)c1ccc2c(c1)c(SC(C)(C)C)c(CC(C)(C)C(=O)O)n2Cc1ccc(Cl)cc1
Potency [1]: inactive

Cc1cc(=O)oc2cc(O)ccc12
Potency [1]: inactive | Potency [2]: inactive | Potency [3]: inactive | Potency [4]: inactive

O=C(CS(=O)Cc1ccco1)NCC=CCOc1cc(CN2CCCCC2)ccn1 (stereo not drawn)
Potency [1]: inactive | Potency [2]: inactive | Potency [3]: inactive | Potency [4]: inactive

O=c1c(O)c(-c2cc(O)c(O)c(O)c2)oc2cc(O)cc(O)c12
Potency [1]: inactive

Nc1ccn([C@@H]2O[C@H](CO)[C@@H](O)C2O)c(=O)n1 (stereo partly drawn)
Potency [1]: inactive | Potency [2]: inactive | Potency [3]: inactive

Cc1ccc(S(=O)(=O)NC(=O)NN2CC3CCCC3C2)cc1 (stereo not drawn)
Potency [1]: inactive

Clc1ccc(C(Cn2ccnc2)OCc2ccsc2Cl)c(Cl)c1 (stereo not drawn)
Potency [1]: 10 µM (active) | Potency [2]: inactive

COc1c(O)cc2c(c1O)[C@@H]1O[C@H](CO)[C@@H](O)[C@H](O)[C@H]1OC2=O
Potency [1]: inactive

O=C(NCCO[N+](=O)[O-])c1cccnc1
Potency [1]: inactive | Potency [2]: inactive | Potency [3]: inactive

CC(C)[C@H](N)C(=O)OCCOCn1cnc2c(=O)[nH]c(N)nc21
Potency [1]: inactive | Potency [2]: inactive | Potency [3]: inactive | Potency [4]: inactive

S=c1nc[nH]c2nc[nH]c12
Potency [1]: inactive

CC(=O)Nc1ccc(O)cc1
Potency [1]: inactive | Potency [2]: inactive | Potency [3]: inactive

O=C(O)c1cc(=O)c2c(OCC(O)COc3cccc4oc(C(=O)O)cc(=O)c34)cccc2o1
Potency [1]: inactive | Potency [2]: inactive | Potency [3]: inactive | Potency [4]: inactive
